Laboratory results from ChEMBL document CHEMBL1961873, “Compounds: GSK PKIS; Assays: Nanosyn kinase panel” (2012).

Columns and labels:
[1] = target: Sphingosine kinase 1 (Homo sapiens) (UniProt Q9NYA1); conditions: at 1 µM;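 note: mean SPHK1 inhibition value reported from the GSK PKIS kinase panel screen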
[2] = target: T1, Sphingosine kinase 2 (Homo sapiens) (UniProt Q9NRA0); conditions: at 0.1 µM
T1 sequence (whole entry): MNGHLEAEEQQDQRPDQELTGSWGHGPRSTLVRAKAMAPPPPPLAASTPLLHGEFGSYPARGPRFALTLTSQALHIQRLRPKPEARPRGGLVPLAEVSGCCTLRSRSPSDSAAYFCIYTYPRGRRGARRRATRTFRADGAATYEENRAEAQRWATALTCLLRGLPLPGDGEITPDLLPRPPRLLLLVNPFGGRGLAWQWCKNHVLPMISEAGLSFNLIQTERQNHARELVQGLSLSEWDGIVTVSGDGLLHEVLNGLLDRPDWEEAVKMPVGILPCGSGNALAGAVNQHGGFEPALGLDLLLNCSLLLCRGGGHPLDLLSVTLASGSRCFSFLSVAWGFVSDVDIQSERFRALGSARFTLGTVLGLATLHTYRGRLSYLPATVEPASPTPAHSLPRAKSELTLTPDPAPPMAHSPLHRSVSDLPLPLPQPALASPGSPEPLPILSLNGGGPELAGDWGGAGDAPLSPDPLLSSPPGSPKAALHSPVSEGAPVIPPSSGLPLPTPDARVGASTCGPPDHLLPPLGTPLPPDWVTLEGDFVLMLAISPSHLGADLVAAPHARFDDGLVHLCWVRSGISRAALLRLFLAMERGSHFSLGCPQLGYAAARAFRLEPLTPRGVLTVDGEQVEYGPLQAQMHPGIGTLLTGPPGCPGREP

[3] = target: T1, Sphingosine kinase 2 (Homo sapiens); conditions: at 1 µM
[4] = target: Casein kinase II subunit alpha (Homo sapiens) (UniProt P68400); conditions: at 0.1 µM
Sequence of Casein kinase II subunit alpha (Homo sapiens) (P68400 whole entry, looked up): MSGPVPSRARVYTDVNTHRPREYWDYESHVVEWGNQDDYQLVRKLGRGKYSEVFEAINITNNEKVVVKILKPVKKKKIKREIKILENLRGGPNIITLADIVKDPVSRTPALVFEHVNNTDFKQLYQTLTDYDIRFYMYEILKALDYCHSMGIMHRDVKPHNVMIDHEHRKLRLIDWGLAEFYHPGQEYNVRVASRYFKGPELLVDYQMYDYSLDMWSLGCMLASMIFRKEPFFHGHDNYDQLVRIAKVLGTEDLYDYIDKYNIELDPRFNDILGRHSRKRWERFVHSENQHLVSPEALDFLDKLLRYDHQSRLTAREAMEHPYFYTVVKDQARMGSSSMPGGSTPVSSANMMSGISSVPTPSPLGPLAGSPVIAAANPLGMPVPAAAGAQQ

[5] = target: Casein kinase II subunit alpha (Homo sapiens) (UniProt P68400); conditions: at 1 µM
[6] = target: T2, Inhibitor of nuclear factor kappa-B kinase subunit alpha (Homo sapiens) (UniProt O15111); conditions: at 0.1 µM
T2 sequence (whole entry): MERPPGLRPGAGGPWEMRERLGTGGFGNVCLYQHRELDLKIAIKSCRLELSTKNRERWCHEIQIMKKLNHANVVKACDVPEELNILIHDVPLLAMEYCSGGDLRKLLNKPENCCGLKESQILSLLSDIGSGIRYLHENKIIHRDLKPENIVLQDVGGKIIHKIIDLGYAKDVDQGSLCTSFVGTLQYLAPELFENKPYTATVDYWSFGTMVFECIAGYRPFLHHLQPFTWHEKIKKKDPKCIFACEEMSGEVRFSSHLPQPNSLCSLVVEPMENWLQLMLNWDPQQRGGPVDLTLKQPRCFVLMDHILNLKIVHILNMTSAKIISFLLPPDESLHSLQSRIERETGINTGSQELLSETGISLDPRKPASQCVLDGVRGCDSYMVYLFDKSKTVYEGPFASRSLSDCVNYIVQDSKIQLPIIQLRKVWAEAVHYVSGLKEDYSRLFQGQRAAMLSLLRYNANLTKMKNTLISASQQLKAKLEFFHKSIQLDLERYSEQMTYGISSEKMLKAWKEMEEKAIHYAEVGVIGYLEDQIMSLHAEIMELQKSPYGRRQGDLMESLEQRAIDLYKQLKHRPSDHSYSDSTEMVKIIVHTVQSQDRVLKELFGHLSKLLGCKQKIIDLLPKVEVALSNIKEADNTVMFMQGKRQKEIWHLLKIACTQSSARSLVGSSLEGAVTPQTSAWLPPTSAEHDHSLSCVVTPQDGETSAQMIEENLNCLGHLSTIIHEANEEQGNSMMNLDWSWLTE

[7] = target: T2, Inhibitor of nuclear factor kappa-B kinase subunit alpha (Homo sapiens); conditions: at 1 µM
[8] = target: T3, Inhibitor of nuclear factor kappa-B kinase subunit beta (Homo sapiens) (UniProt O14920); conditions: at 0.1 µM
T3 sequence (whole entry): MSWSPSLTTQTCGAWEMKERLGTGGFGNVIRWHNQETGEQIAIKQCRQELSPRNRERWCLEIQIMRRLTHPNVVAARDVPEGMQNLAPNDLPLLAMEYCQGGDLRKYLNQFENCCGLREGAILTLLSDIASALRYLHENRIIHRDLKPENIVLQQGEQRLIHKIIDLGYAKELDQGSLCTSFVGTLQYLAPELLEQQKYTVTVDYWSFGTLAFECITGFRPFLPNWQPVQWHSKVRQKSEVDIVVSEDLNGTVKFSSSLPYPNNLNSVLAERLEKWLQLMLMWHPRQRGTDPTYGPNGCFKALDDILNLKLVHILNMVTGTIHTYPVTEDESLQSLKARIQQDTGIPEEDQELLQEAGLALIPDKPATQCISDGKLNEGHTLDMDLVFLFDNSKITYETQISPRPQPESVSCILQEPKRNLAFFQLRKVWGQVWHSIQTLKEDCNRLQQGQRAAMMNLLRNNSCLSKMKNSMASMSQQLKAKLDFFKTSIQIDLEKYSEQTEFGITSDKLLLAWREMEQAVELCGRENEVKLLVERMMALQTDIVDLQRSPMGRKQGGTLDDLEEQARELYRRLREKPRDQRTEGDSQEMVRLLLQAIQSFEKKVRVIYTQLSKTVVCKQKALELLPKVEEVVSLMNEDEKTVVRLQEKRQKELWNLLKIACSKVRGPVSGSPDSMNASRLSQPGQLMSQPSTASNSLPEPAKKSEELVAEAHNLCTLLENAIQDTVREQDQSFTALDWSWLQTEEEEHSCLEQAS

[9] = target: T3, Inhibitor of nuclear factor kappa-B kinase subunit beta (Homo sapiens); conditions: at 1 µM
[10] = target: T4, Inhibitor of nuclear factor kappa-B kinase subunit epsilon (Homo sapiens) (UniProt Q14164); conditions: at 0.1 µM
T4 sequence (whole entry): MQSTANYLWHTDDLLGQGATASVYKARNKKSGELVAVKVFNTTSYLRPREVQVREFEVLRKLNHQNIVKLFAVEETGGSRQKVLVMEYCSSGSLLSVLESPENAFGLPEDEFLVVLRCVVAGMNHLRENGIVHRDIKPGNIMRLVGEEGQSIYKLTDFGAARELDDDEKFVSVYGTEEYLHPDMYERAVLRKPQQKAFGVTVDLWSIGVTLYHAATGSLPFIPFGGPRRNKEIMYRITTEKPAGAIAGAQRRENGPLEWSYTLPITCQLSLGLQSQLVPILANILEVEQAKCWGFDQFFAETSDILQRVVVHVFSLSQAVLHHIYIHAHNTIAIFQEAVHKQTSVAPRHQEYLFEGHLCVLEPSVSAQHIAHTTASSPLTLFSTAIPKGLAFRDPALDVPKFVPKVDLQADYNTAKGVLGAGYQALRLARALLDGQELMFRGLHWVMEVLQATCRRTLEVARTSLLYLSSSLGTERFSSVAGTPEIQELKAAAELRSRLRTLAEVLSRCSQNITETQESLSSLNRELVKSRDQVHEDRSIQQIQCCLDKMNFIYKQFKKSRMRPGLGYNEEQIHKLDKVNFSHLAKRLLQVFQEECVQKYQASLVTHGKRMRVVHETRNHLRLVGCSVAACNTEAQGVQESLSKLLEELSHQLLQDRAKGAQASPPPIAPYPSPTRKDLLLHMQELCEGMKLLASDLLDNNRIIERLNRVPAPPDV

[11] = target: T4, Inhibitor of nuclear factor kappa-B kinase subunit epsilon (Homo sapiens); conditions: at 1 µM
[12] = target: T5, Serine/threonine-protein kinase Nek1 (Homo sapiens) (UniProt Q96PY6); conditions: at 0.1 µM
T5 sequence (whole entry): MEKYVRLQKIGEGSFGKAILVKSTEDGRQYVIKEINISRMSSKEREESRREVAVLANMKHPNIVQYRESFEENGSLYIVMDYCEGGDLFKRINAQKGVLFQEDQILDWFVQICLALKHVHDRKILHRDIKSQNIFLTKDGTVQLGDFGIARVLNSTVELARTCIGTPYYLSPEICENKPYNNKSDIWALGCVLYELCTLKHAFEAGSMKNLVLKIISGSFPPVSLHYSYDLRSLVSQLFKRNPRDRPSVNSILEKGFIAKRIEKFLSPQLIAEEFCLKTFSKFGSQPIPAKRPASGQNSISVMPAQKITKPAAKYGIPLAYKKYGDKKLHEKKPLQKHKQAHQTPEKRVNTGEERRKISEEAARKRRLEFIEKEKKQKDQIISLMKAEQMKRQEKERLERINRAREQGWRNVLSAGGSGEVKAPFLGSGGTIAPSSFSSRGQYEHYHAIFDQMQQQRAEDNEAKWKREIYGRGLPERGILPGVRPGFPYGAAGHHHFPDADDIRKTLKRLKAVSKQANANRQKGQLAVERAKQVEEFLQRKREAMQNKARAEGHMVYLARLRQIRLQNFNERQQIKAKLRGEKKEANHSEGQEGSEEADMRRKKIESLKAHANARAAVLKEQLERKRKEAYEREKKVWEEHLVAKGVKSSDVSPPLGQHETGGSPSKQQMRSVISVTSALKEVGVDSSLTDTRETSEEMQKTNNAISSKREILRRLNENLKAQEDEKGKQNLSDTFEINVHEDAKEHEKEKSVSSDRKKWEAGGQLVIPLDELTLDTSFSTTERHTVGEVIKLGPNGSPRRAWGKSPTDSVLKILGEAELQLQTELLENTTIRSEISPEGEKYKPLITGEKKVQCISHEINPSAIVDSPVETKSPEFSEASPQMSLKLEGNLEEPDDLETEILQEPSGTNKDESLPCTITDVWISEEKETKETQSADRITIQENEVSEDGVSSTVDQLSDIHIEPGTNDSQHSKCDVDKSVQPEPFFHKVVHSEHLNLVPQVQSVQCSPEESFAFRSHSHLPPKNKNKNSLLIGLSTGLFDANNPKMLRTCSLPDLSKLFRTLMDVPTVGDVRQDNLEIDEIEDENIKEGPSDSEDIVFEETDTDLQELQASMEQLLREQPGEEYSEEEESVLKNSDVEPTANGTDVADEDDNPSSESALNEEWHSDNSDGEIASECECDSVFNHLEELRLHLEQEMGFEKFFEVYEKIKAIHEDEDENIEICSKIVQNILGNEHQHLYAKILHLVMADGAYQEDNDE

[13] = target: T5, Serine/threonine-protein kinase Nek1 (Homo sapiens); conditions: at 1 µM
[14] = target: T6, Serine/threonine-protein kinase Nek2 (Homo sapiens) (UniProt P51955); conditions: at 0.1 µM
T6 sequence (whole entry): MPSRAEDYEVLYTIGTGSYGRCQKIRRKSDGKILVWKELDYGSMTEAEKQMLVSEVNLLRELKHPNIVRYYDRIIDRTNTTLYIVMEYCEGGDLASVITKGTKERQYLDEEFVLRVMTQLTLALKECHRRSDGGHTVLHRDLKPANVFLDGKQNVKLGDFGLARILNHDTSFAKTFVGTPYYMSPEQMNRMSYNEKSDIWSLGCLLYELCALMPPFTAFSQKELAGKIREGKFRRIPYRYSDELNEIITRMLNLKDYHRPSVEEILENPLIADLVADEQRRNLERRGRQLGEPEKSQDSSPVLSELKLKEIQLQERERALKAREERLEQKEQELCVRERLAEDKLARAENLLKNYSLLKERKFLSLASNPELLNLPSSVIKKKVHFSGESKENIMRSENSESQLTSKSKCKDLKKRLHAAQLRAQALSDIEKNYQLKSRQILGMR

[15] = target: T6, Serine/threonine-protein kinase Nek2 (Homo sapiens); conditions: at 1 µM
[16] = target: Serine/threonine-protein kinase Nek6 (Homo sapiens) (UniProt Q9HC98); conditions: at 0.1 µM
Sequence of Serine/threonine-protein kinase Nek6 (Homo sapiens) (Q9HC98 whole entry): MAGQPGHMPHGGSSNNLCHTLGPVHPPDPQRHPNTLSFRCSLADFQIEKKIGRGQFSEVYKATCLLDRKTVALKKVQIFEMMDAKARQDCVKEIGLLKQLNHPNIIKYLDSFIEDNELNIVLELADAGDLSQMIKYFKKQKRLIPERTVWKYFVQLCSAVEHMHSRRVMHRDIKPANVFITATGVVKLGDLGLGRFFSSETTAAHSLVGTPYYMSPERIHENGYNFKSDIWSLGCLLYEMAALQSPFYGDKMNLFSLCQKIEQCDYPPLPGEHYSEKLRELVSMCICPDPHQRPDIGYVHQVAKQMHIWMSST

[17] = target: Serine/threonine-protein kinase Nek6 (Homo sapiens) (UniProt Q9HC98); conditions: at 1 µM
[18] = target: Serine/threonine-protein kinase Nek7 (Homo sapiens) (UniProt Q8TDX7); conditions: at 0.1 µM
Sequence of Serine/threonine-protein kinase Nek7 (Homo sapiens) (Q8TDX7 whole entry, looked up): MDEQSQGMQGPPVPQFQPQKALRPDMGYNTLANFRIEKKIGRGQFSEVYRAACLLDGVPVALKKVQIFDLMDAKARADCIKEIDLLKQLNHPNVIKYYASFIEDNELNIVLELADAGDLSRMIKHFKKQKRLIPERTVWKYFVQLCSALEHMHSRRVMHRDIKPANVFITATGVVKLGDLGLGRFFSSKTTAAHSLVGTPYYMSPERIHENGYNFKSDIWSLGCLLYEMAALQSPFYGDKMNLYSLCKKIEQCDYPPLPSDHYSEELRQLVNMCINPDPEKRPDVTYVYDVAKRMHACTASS

[19] = target: Serine/threonine-protein kinase Nek7 (Homo sapiens) (UniProt Q8TDX7); conditions: at 1 µM
[20] = target: T7, Serine/threonine-protein kinase Nek9 (Homo sapiens) (UniProt Q8TD19); conditions: at 0.1 µM;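 note: reported value is the mean percent inhibition of NEK9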
T7 sequence (whole entry): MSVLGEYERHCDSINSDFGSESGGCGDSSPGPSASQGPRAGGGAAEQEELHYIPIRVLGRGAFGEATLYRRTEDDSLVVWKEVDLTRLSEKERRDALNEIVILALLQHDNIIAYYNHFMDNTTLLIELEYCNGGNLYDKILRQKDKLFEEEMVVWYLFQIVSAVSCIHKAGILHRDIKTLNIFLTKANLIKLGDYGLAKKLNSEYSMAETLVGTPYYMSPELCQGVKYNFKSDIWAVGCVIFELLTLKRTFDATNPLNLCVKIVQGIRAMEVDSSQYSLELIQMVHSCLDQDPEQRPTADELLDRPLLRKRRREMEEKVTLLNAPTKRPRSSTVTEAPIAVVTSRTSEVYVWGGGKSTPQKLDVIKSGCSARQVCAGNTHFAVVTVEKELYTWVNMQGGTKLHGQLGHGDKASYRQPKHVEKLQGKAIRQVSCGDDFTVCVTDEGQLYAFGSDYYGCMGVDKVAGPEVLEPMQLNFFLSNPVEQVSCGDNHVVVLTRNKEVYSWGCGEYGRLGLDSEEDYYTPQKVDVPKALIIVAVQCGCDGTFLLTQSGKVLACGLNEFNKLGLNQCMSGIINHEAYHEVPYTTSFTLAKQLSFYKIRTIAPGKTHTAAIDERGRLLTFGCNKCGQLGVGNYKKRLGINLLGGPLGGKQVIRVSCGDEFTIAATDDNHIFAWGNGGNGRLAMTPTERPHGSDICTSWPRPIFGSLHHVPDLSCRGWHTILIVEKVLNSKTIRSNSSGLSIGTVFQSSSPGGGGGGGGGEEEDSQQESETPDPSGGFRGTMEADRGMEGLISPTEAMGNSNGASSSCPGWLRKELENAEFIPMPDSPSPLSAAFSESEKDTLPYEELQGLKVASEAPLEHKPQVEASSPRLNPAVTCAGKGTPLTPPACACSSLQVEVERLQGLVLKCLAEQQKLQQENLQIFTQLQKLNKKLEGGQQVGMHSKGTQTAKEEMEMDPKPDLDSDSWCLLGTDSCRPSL

Sequence of Sphingosine kinase 1 (Homo sapiens) (Q9NYA1 whole entry): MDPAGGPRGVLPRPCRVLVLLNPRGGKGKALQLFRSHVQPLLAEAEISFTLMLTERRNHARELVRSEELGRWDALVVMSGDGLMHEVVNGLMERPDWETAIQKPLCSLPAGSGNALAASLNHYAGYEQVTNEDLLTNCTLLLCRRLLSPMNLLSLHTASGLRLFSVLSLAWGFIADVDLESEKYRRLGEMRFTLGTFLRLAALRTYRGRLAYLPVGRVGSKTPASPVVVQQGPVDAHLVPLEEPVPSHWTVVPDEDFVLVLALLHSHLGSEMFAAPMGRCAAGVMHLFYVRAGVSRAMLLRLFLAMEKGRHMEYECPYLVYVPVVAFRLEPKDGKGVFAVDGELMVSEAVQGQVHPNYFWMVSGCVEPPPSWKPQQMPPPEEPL

Compound | inhibition [1] | inhibition [2] | inhibition [3] | inhibition [4] | inhibition [5] | inhibition [6] | inhibition [7] | inhibition [8] | inhibition [9] | inhibition [10] | inhibition [11] | inhibition [12] | inhibition [13] | inhibition [14] | inhibition [15] | inhibition [16] | inhibition [17] | inhibition [18] | inhibition [19] | inhibition [20]
CNC(=O)c1ncccc1Nc1nc(Nc2cc3c(cc2OC)CCCN3C(=O)CN(C)C)nc2[nH]ccc12 | -0.03% | -0.11% | -1.01% | 6.76% | 22.8% | 12.9% | 7.49% | 2.85% | -0.65% | 5.04% | 10.1% | 0.87% | 2.58% | 4.37% | 3.89% | 2.87% | -0.46% | 3.53% | 7.42% | 5.86%
Cc1c2ccc(N(C)c3ccnc(Nc4cccc(S(N)(=O)=O)c4)n3)cc2nn1C | 1.41% | -0.17% | 0% | 0.52% | 0.25% | 7.99% | 3.93% | 5.79% | 5.44% | 4.78% | 6.19% | 3.11% | 4.82% | 6.4% | 19.9% | 0.7% | 0.72% | 5.3% | 3.13% | 9.14%
